{"source": "PubChem BioAssay (NCI)", "note": "Compounds without any hit were thinned out: in the full panel of roughly 83,000, 20% have a hit.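 Percent growth is the endpoint: 0 to 100 indicates growth inhibition (40 means 60% inhibition), 0 means no net growth, and negative values indicate cell death.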 Activity calls are given as the source filed them. How the source made its calls: active means growth percent below 10; inactive means the rest.", "data": [{"test_system": "HL-60(TB) leukemia", "test": "NCI-60 one-dose screen, 48 h (100 = growth as untreated, 0 = no growth, -100 = all killed)", "settings": "10 µM unless noted", "values": [{"smiles": "Cc1ccc(C(=O)NN2C(=O)CSC2c2cccc([N+](=O)[O-])c2)cn1", "note": "(stereo not given)", "growth": "82.7% (inactive)"}, {"smiles": "CCCCC[C@@H]1Cc2cc(O)c(C(=O)O)c3c2[C@H](C[C@@]2(CCCO2)O3)O1", "growth": "86.5% (inactive)"}, {"smiles": "COc1cc([C@H](C)c2ccc3ccccc3c2)cc(OC)c1OC", "growth": "-5.85% (active)"}, {"smiles": "CCCc1cn(CC(=O)Nc2nc3ccccc3s2)nn1", "growth": "101% (inactive)"}, {"smiles": "COc1ccc(Cn2cc(C(=O)Nc3cccnc3Nc3ccccc3)nn2)cc1", "growth": "104% (inactive)"}]}]}
